Sampled rows, rich in hits. Any-hit rate of the full collection: about 12%.
L major viab = inhibitors of Leishmania major promastigote growth; Leishmania major promastigotes, resazurin fluorescence viability; inhibition, % at 10 µM; 9% of 200,000 active; AID 1063; in the data active = inhibition above about 50%;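 also: promastigotes grown with compound for 44 hours at 28 °C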
WT yeast gro inh = growth inhibition of WT yeast, mitochondrial fusion screen; mitochondrial fusion phenotypic screen, WT strain; 2.1% of 190,000 active; inhibition, % at 10 µM; in the data active = inhibition above about 58%; tested in S. cerevisiae
CHOP inhibitor = inhibitors of CHOP induction in ER stress response | CHO-K1 CHOP-promoter luciferase, tunicamycin-induced, 15-18 h | inhibition, % at 10 µM | 3.8% of 220,000 active;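 active = compounds that reduced the stress-induced luciferase reporter signal by more than about 70% of percent inhibition, limit read from the data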;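 also: 0% = tunicamycin plus vehicle and 100% = wells without tunicamycin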
Arbovirus inh = arbovirus infection inhibition; inhibition, % at 10 µM; 0.37% of 200,000 active; arbovirus infection cell-based antiviral screen; in the data active = inhibition above about 30%
The depositor's hits bear a star; x = no result given; ! = a repeat was not active.

SMILES	L major viab	WT yeast gro inh	CHOP inhibitor	Arbovirus inh
CC(=O)NC(=S)Nc1ccc(NC(=O)c2cccnc2Cl)cc1	x	x	7	x
CC(=O)c1ccc(N2CCN(c3ncc(C(F)(F)F)cc3Cl)CC2)cc1	-3	17	79*	7
COc1cc(CN2CCN(c3cccc(C)c3C)CC2)cc([N+](=O)[O-])c1O	71*	8	12	14
CCOC(=O)C(=CNc1cc(C)ccc1C)C(=O)OCC	-1	12	88*	0
Cc1cccc(OCCNC(=O)c2cccc(Oc3ccc(C(F)(F)F)cc3[N+](=O)[O-])c2)c1	1	16	32	-4
CC(=O)OCC(=O)NCC(=O)c1c[nH]c2ccccc12	-4	19	3	-3
CCOc1ccccc1NC(=O)C(=O)NCCC1=CCCCC1	-5	7	36	0
Cc1cc(C(=O)COC(=O)c2cc(O)c3ccccc3c2O)c(C)n1CC1CCCO1 (stereo not given)	47	52	1	0
COC(=O)c1ccc(COc2ccccc2/C=C(\C#N)C(=O)Nc2c(C)cc(C)cc2C)cc1	100*	8	6	-14
Cc1ccc(NC2=C(C(=O)c3ccccc3)N(C)S(=O)(=O)c3ccccc32)cc1	7	33	95*	6
CC(C)c1ccc(C(=O)NCCCN2CCN(CCCNC(=O)c3ccc(C(C)C)cc3)CC2)cc1	13	11	31	-39
COc1ccc(-n2nnnc2SCC(=O)N2C(C)CCCC2C)c(OC)c1 (stereo not given)	0	2	9	19
COc1ccc(C(=O)C/C(=C\C(=O)c2ccc(C)cc2)c2ccccc2)cc1	52*	46	27	-18
Cc1cnc2cc(Cl)ccc2c1SCC(=O)O	x	x	-9	x
CCOc1ccc(NC(=S)N/N=C(\C)Cc2ccc(OC)cc2)cc1	62*	26	15	3
Cc1ccc(-c2csc3ncnc(-n4nnc5ccccc54)c23)cc1C	76*	12	41	-1
O=C(CCn1c(=S)[nH]c2ccccc2c1=O)NCCc1ccc(Cl)cc1	-9	5	2	9
Cc1ccc(N=Cc2cc(Cc3ccccc3Cl)cc([N+](=O)[O-])c2O)c(O)c1	73*	-3	52	-6
O=c1c2ccccc2nc(SCc2ccncc2)n1CC1CCCO1 (stereo not given)	6	-12	9	-8
O=C(CCS(=O)(=O)c1ccccc1)Nc1nc(-c2ccccn2)cs1	92*	16	x	3
Cc1nc(N)sc1-c1csc(N(C)c2ccc(O)cc2)n1	-2	18	25	-27
O=C(Nc1ccc(N2CCCCCC2)cc1)c1ccccc1Cl	57*	23	-51	-22
CCN1CCN(Cc2ccc(NC(=O)c3cc(NC(=O)c4cc(-c5ccc(OC)cc5)n[nH]4)cc(OC)c3)cc2C(F)(F)F)CC1	x	x	87*	x
CC(C)(C)NC(=O)COc1ccc(CNCc2cccnc2)cc1	89*	-9	6	-1
Cc1ccccc1N1C(=O)C(Oc2ccc(Cl)cc2)C1CNC(C)(C)C (stereo not given)	87*	17	20	-3
SMILES	L major viab	WT yeast gro inh	CHOP inhibitor	Arbovirus inh
Cc1nc2cc(Nc3nnc(-c4ccccc4)c4ccccc34)ccc2n1C	88*	9	-10	-24
Cc1cc(N2CCN(C)CC2)n2cc(-c3ccc(F)cc3)nc2n1	-1	-16	-11	6
CC(=O)N(C)c1ccc(NC(=O)Nc2ccc(C)cc2)cc1	2	5	10	-1
COc1cccc(-c2ccc(C#N)c(SCC(=O)NCCc3cccc(Cl)c3)n2)c1	-1	25	42	-5
O=C(/C=C/c1ccccc1)NC(NC(=S)Nc1cc(Cl)ccc1Cl)C(Cl)(Cl)Cl (stereo not given)	99*	-1	56	-6
CC(C)Sc1ncc(S(=O)(=O)c2ccccc2)c(=O)[nH]1	-2	-11	14	5
Cc1ccc2cc(C#N)c(NCCNC(=O)C3CCC3)nc2c1C	16	1	x	-10
CC1=C(C)C(=O)C(CCCCC#CCCCC#CCO)=C(C)C1=O	-1	10	73*!	-11
COc1ccc(-c2nsc(SCC(=O)NCc3ccc4c(c3)OCO4)n2)cc1	99*	-2	15	3
CCCCCCC1(C)NC(=S)N(c2ccccc2)N1 (stereo not given)	51*	17	-13	-21
CCN(CC)S(=O)(=O)c1ccc(NN=c2c(=O)c3ccccc3c2=O)cc1	x	x	-3	x
CCN(CC)S(=O)(=O)c1ccc(C(=O)NC(C)(C)C)cc1	8	-10	-13	14
CCOC(=O)CNC(=O)C1COc2ccccc2O1 (stereo not given)	x	x	-1	x
O=C(Nc1cc(Cl)ccc1Oc1ccccc1)c1ccccc1F	2	58	33	12
C=CCc1cccc2cc(C(=O)NNC(=O)CC#N)c(=O)oc12	x	x	5	x
O=C(OCc1nc2ccc(Cl)cc2n1CCO)c1ccc(O)cc1	54*	9	14	6
O=C(Nc1ncccc1Cl)c1cccc(F)c1	-7	-9	-44	5
CCN1CCN(C(=O)c2ccc(CSc3ccc(C)cc3)cc2)CC1	100*	36	-33	-12
CCN(CC)CCCNC(=O)C1CCN(C(=O)c2cc3sccc3n2Cc2ccc(F)cc2)CC1	99*	-12	30	8
O=C(Nc1cccc(S(=O)(=O)N2CCCCC2)c1)c1cnccn1	87*	-3	-2	3
CCN(CC)CC#CCC(O)(c1ccccc1)c1ccccc1	77*	-10	26	-2
Cc1cc(C(=O)Nc2ccc(Cl)cc2)c(C)n1-c1ccccc1	x	x	70	x
Cc1noc(C)c1CSc1nc2ccccc2s1	-7	6	-14	-3
COC(=O)c1ccccc1NC(=O)c1ccnn1C	3	9	22	0
COc1cccc(/C=N/NC(=O)c2ccccc2N(Cc2ccccc2)S(=O)(=O)c2ccccc2)c1OC	91*	-5	17	-12
SMILES	L major viab	WT yeast gro inh	CHOP inhibitor	Arbovirus inh
Cc1nnc(SCC(=O)Nc2nc3c(s2)CC(C)CC3)s1 (stereo not given)	-3	16	84*	7
COc1cccc(Nc2ncccc2C(=O)Nc2ccccc2)c1	0	37	85*	2
COc1ccc(NC(=O)Cc2c(SC)c3ccccc3n2Cc2ccccc2)cc1	-4	10	74*	-21
CC(/C=C/c1ccccc1)=N\NC(=O)Cn1nc(C)cc1C	-4	-5	-9	-1
CCOC(=O)c1c(-c2ccccc2)csc1NC(=O)C1CCCO1 (stereo not given)	2	6	83*	0
COc1ccccc1NC(=S)N(CCN1CCOCC1)Cc1ccccc1F	6	15	8	0
Cc1cc(/C=N\NC(=O)CC(=O)NC2CCCCC2)c(C)n1-c1ccc(Cl)cc1	-4	10	51	-6
Cc1ccc(NC2CC(C)NC(=S)N2)cc1 (stereo not given)	x	x	8	x
Cc1ccccc1/C=N\NC(=O)c1ccccc1-n1cccc1	2	-18	-8	-1

Bioassay records from PubChem BioAssay.
